Assay results as given in the supplement of paper PMC6555819.

How the values were obtained:
Experiment in all cases: PBM binding z-score (relative to random genomic background probes); higher = stronger binding; sequences stand for … in GC…GCGATTGACAGCGTAGAATGAAGG
[1] = system: FXR:RXRa (NR concentration 270 nM, RXRa partner concentration 90 nM)
Method in brief: (§1)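 Custom Agilent 4×180K protein-binding microarrays carried double-stranded probes. Their 34-nt variable regions held direct-repeat seeds, single-nucleotide variants, half-site ablations and random human genomic background sequences. Arrays were incubated 1 h with ligand-free nuclear receptor dimers in PBS pH 7.4, 2% milk, 0.02% Triton X-100, 1 mM DTT, 0.2 mg/mL BSA and 0.4 mg/ml salmon testes DNA. Antibodies against each partner (one per run) detected binding, and scanned fluorescence was regression-normalized. Binding z-scores use random background probes as reference.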

[2] = system: LXRa:RXRa (NR concentration 270 nM, RXRa partner concentration 90 nM)
Method in brief: as §1

[3] = system: LXRa homodimer (NR concentration 270 nM)
Method in brief: as §1

[4] = system: LXRb:RXRa (NR concentration 270 nM, RXRa partner concentration 90 nM)
Method in brief: as §1

[5] = system: LXRb homodimer (NR concentration 270 nM)
Method in brief: as §1

[6] = system: PPARa:RXRa (NR concentration 270 nM, RXRa partner concentration 90 nM)
Method in brief: as §1

[7] = system: PPARg:RXRa (NR concentration 180 nM, RXRa partner concentration 90 nM)
Method in brief: as §1

[8] = system: PPARg:RXRa 270nM:90nM, anti-RXR (NR concentration 270 nM, RXRa partner concentration 90 nM)
Method in brief: as §1

[9] = system: PPARg:RXRa 30nM:10nM, anti-RXR (NR concentration 30 nM, RXRa partner concentration 10 nM)
Method in brief: as §1

[10] = system: PPARg:RXRa 90nM:30nM, anti-RXR (NR concentration 90 nM, RXRa partner concentration 30 nM)
Method in brief: as §1

[11] = system: PPARg:RXRa DBDmut IVT, anti-RXR (DBD mutation: RXRa K156A/R161A, NR concentration 270 nM, RXRa partner concentration 90 nM)
Method in brief: as §1

[12] = system: PPARg:RXRa IVT, anti-PPARg (NR concentration 270 nM, RXRa partner concentration 90 nM)
Method in brief: as §1

[13] = system: PPARg DBDmut:RXRa IVT, anti-PPARg (DBD mutation: PPARg1 K132A/R137A, NR concentration 270 nM, RXRa partner concentration 90 nM)
Method in brief: as §1

[14] = system: PPARg DBDmut IVT, anti-PPARg (DBD mutation: PPARg1 K132A/R137A, NR concentration 270 nM)
Method in brief: as §1

[15] = system: PPARg homodimer (NR concentration 180 nM)
Method in brief: as §1

[16] = system: PXR:RXRa (NR concentration 270 nM, RXRa partner concentration 90 nM)
Method in brief: as §1

[17] = system: PXR homodimer (NR concentration 270 nM)
Method in brief: as §1

[18] = system: RARa:RXR (NR concentration 270 nM, RXRa partner concentration 90 nM)
Method in brief: as §1

[19] = system: RARa homodimer (NR concentration 270 nM)
Method in brief: as §1

[20] = system: RARb:RXRa (NR concentration 270 nM, RXRa partner concentration 90 nM)
Method in brief: as §1

| Sequence | PBM binding z-score [1] | PBM binding z-score [2] | PBM binding z-score [3] | PBM binding z-score [4] | PBM binding z-score [5] | PBM binding z-score [6] | PBM binding z-score [7] | PBM binding z-score [8] | PBM binding z-score [9] | PBM binding z-score [10] | PBM binding z-score [11] | PBM binding z-score [12] | PBM binding z-score [13] | PBM binding z-score [14] | PBM binding z-score [15] | PBM binding z-score [16] | PBM binding z-score [17] | PBM binding z-score [18] | PBM binding z-score [19] | PBM binding z-score [20] |
| --- | --- | --- | --- | --- | --- | --- | --- | --- | --- | --- | --- | --- | --- | --- | --- | --- | --- | --- | --- | --- |
| CGTCAAAGTTCACCTAAGGTAACGTAAAGCACGC | 6.94 | 6.74 | 3.99 | 4.24 | 1.27 | 5.11 | 5.63 | 5.75 | 2.48 | 4.52 | 0.554 | 2.63 | 0.556 | 0.77 | 3.35 | 5.29 | 3.14 | 4.17 | 0.893 | 5.21 |
| TGGCCTAGGTCATGCGGGCCAGTATAGTGTCGGC | 3.58 | 2.57 | -0.464 | 1.2 | -1.55 | 3.28 | 1.7 | 2.2 | 0.139 | 0.89 | 1.03 | 2.44 | -0.76 | -1.48 | 0.35 | 1.12 | -0.591 | 2.07 | -0.739 | 3.53 |
| ATATGTAGGTTACGTCCGGGTCATTCAGGCTATG | 2.37 | 4.62 | 1.21 | 3.12 | 0.722 | 4.6 | 5.86 | 5.24 | 2.88 | 4.48 | 7.35 | 7.47 | 4.19 | 3.42 | 3.1 | 3.87 | 2.03 | 4.08 | 0.587 | 2.47 |
| CCTACTGGGCCAAAGGACATTGATTCCAATGCTC | -0.0323 | -0.0828 | -0.295 | -0.127 | -0.465 | 2.62 | 5.82 | 6.75 | 5.26 | 7.73 | 4.14 | 4.09 | -0.131 | -0.115 | 0.47 | -0.488 | -0.554 | -0.324 | -0.235 | 0.93 |
| AGTCAAAGTTCAGGACGAGGTACCGTAAAGCACG | 3.73 | 3.6 | 1.07 | 1.66 | 0.243 | 3.21 | 4.19 | 4.86 | 1.63 | 3.51 | -0.264 | 0.999 | -0.0468 | -0.427 | 0.643 | 2.17 | 0.824 | 2.02 | 0.582 | 4.34 |
| CAAACTAGGTCAAAGGTCAAACTCGAGCCAACCA | 8.63 | 7.62 | 6.78 | 7.4 | 3.51 | 7.76 | 14.1 | 11.6 | 13.3 | 13.7 | 8.72 | 9.06 | 5.54 | 4.24 | 5.23 | 7.03 | 2.84 | 8.96 | 3.29 | 5.81 |
| TGAATGAGGTCAAAGATCAGGGAACGTGGCGTCG | 7.57 | 6.26 | 1.74 | 4.88 | 2.72 | 6.45 | 9.41 | 8.31 | 7.23 | 9.22 | 5.48 | 6.25 | 2.11 | 0.903 | 2.17 | 5.41 | 1.74 | 6.5 | 1.38 | 4.99 |
| ATCGAAAGGTCGACGAGGTGAGTATGCACCGTTT | 4.61 | 3.13 | -0.377 | 2.5 | 0.258 | 4.53 | 2.51 | 3.05 | 0.831 | 1.92 | 0.283 | 1.96 | 0.899 | 0.519 | 1.67 | 2.99 | 0.682 | 3.5 | 0.243 | 3.99 |
| ATCGAAATGTCGTGAGGTGAGTATACAGAAAGGC | 0.101 | -0.0819 | -0.191 | -0.0754 | -0.00242 | -0.0374 | 0.546 | -0.0357 | -0.12 | 0.0916 | -0.876 | 0.356 | 1.2 | 0.426 | -0.35 | -0.158 | -0.418 | 0.27 | -0.172 | 0.61 |
| CAAAGTAGGTCAAGAGGTCAAAGTCCGCTTCCCG | 7.25 | 6.52 | 6.36 | 5.69 | 2.34 | 6.74 | 10.3 | 8.87 | 7.55 | 9.17 | 8.4 | 8.84 | 1.65 | 1.18 | 5.39 | 6.22 | 3.31 | 7.83 | 2.53 | 5.55 |
| ATCGAAAAGTCGAAGGTGAGTATACCCACCCGAA | 0.0437 | -0.18 | -0.293 | -0.264 | -0.243 | 0.35 | 0.704 | 0.332 | 0.126 | 0.251 | -0.679 | 0.2 | 0.0254 | 0.527 | 0.0253 | -0.258 | -0.0858 | 0.357 | 0.291 | 0.417 |
| CAACCTAGGTCACCGGAAGGTCAAAGTCCGCATG | 7.05 | 6.32 | 5.53 | 5.93 | 1.49 | 5.6 | 6.23 | 6.31 | 3.11 | 5.38 | 4.96 | 5.75 | 0.0174 | 0.904 | 8.27 | 6.29 | 2.96 | 7.58 | 5.02 | 5.39 |
| TAGCCTAGGTCATAGGGCCAGTATAGTACGCATC | 4.13 | 3.13 | 0.208 | 2.09 | -0.248 | 3.7 | 3.32 | 3.46 | 1.43 | 2.75 | 1.41 | 2.83 | 0.326 | -0.841 | 1.14 | 1.45 | -0.088 | 2.37 | -0.213 | 3.75 |
| GCTGCTAGGTCAACTGATGGTCAGCTAAAGCTCG | 4.31 | 3.05 | 0.34 | 2.04 | -0.115 | 3.63 | 2.88 | 3.35 | 0.939 | 2.08 | 4.92 | 4.19 | -0.0375 | -1.12 | 1.55 | 1.66 | -0.596 | 3 | 0.346 | 4.26 |
